Screening results as filed in PubChem BioAssay.
Most compounds without a hit are left out; they make up all but 11% or so of the library.
NPR1 antag – Natriuretic polypeptide receptor (hNpr1) antagonism - Primary qHTS; HEK293 hNpr1 GloSensor cGMP, ANP-stimulated luminescence; 76,000 tested, 1.6% active; Potency, µM (top dose mostly 46.3 µM), for the others: top-dose activity change, negative = inhibition, usual class: inhibitors; Atrial natriuretic peptide receptor 1 (Homo sapiens), P16066; calls by dose curve; also: nearly all actives have a fitted effect of over 60% in size
Target sequence (P16066 whole entry, looked up): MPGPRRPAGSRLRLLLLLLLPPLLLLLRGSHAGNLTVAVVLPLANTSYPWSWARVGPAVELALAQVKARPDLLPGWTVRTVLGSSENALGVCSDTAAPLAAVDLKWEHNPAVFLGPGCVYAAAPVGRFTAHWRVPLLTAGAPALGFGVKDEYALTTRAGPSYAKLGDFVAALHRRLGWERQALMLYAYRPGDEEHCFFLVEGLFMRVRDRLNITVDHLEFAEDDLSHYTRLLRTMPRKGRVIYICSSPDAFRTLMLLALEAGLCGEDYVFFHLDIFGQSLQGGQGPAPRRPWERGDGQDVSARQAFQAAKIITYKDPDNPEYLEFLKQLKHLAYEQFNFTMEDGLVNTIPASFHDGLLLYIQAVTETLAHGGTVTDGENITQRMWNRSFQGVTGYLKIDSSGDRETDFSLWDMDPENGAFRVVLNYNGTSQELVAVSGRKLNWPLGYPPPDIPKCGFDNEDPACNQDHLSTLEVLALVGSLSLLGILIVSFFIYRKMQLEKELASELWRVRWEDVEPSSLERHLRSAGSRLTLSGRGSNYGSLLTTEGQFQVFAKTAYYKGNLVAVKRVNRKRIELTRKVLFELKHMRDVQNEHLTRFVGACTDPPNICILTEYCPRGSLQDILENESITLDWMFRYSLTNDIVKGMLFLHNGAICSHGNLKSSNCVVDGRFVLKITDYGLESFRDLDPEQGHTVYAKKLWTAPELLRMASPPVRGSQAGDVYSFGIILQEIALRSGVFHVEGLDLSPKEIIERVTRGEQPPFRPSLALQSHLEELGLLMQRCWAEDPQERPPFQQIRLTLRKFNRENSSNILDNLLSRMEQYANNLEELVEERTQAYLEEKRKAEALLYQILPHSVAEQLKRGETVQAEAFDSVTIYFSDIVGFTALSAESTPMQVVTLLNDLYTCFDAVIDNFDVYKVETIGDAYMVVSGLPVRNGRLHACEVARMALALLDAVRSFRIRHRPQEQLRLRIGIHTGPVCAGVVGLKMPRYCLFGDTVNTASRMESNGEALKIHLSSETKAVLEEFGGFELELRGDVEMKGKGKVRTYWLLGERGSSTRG
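Compound pre-incubated 30 min at room temperature on GloSensor-loaded HEK293 cells stably carrying hNpr1 and the pGS-40F cGMP biosensor. Stimulation uses hNppA at 0.1 nM final; luminescence is taken at baseline and 20 min post-agonist.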
Luciferase inh – Firefly luciferase inhibition profiling of diverse chemical library using quantitative high-throughput screening | Luciferin 4-monooxygenase (Photinus pyralis), P08659 | purified P. pyralis luciferase, luminescence, biochemical | Potency, µM (top dose mostly 115 µM), actives largely listed as inhibitors | 76,000 tested, 2.5% active | AID 1347043, 2019; also: nearly all actives have a fitted effect of over 65% in size
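Inhibitors were tested against purified firefly luciferase in a biochemical, low-substrate format (both substrates at 10uM) and luminescence measured with a CCD imager.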
NIH3T3 tox – Cytotoxic Profiling in NIH 3T3 Cell Line of Diverse Libraries Using Quantitative High-Throughput Screening | 94,000 tested, 4.3% active | Potency, µM (highest dose often 96.7 µM), without a hit: at the top dose activity change, negative = cytotoxicity, hits mostly inhibitors | NIH 3T3 viability, CellTiter-Glo ATP luminescence, 48-72 h; also: nearly all actives have a fitted effect of over 55% in size
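Cytotoxicity was measured by CellTiter-Glo ATP luminescence after 48 or 72 h compound exposure at 37 °C. Mouse NIH 3T3 fibroblasts were seeded at 400 cells/well and dosed by 23 nL pin transfer.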
HEK cytotox – Cytotoxic Profiling in HEK 293 Cell Line of Diverse Libraries Using Quantitative High-Throughput Screening; AID 1345083, 2018; Potency, µM (top dose mostly 115 µM), for the others: top-dose activity change, negative = cytotoxicity, most hits filed as inhibitors; HEK 293 viability, ATP luminescence (CellTiter-Glo), 48-72 h; 94,000 tested, 6.6% active; also: nearly all actives have a fitted effect of over 60% in size
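250 HEK 293 cells/well; compound by pintool; incubated 48 or 72 hr at 37 degree Celsius; CellTiter-Glo added, 10 min RT, luminescence imaged.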
Active calls of the source: *; [ ] = dose if it differs, or a comment. Unless noted, calls follow the shape of the dose curve; as a rule, active = well fitted curve in the direction sought with a large enough effect; inconclusive = small, poorly fitted or top-dose-only effect, or another doubt; inactive = no such curve, though single readings can be large; an effect the other way counts as inactive or inconclusive. % is scaled to controls: 0 for no effect and ±100 for the full control effect; potency is read from the fitted curve at half-maximal effect.

COc1cc2c(cc1CCc1ccccc1)N(C(=O)Cc1ccc3c(c1)OCO3)CC21CCN(C(C)=O)CC1 was read as NPR1 antag -17%, Luciferase inh inactive, NIH3T3 tox inconclusive and HEK cytotox -24%.
COc1ccccc1N1CCN(C(=O)[C@H]2CN3CCC2C[C@@H]3Cn2cc(-c3ccccc3)nn2)CC1 (some centres not stated) was read as NPR1 antag 3%, Luciferase inh inactive, NIH3T3 tox -29% and HEK cytotox 45µM*.
`CC(C)CN1Cc2ccccc2-n2ccnc2C12CCN(C(=O)c1ccco1)CC2` gave NPR1 antag -15%, Luciferase inh inactive, NIH3T3 tox inconclusive and HEK cytotox 45µM*.
For COc1cc2c(cc1CCc1ccccc1)N(C(=O)COc1ccccc1)CC21CCN(C(C)=O)CC1 the results were NPR1 antag -2%, Luciferase inh inactive, NIH3T3 tox inconclusive and HEK cytotox -25%.
For C=C[C@H]1CN2CC[C@H]1C[C@@H]2CNC(=O)Nc1ccc(C(C)(C)C)cc1 the results were NPR1 antag 5%[70.6 µM], Luciferase inh inactive, NIH3T3 tox 35µM* and HEK cytotox 32µM*.
Screening COc1cc2c(cc1OCc1ccccc1)N(C(=O)c1ccc3[nH]ccc3c1)CC21CCN(C)CC1 returned NPR1 antag -2%, Luciferase inh inactive, NIH3T3 tox 22µM* and HEK cytotox 35µM*.
`C=CCN(C)C(=O)[C@H]1CN2CCC1C[C@@H]2Cn1cc(-c2ccc(C(C)(C)C)cc2)nn1` (some centres not stated) gave NPR1 antag -2%[70.6 µM], Luciferase inh inconclusive, NIH3T3 tox inconclusive and HEK cytotox 100µM*.
`CC(=O)c1ccc(NC(=O)NC[C@H]2C[C@@H]3CCN2C[C@@H]3CN2CCN(C)CC2)cc1` gave NPR1 antag -2%[70.6 µM], Luciferase inh inactive, NIH3T3 tox -23%[174 µM] and HEK cytotox -22%[172 µM].
Cn1nc(-c2ccccc2)cc1[C@H]1CN2CC[C@H]1C[C@@H]2CNS(=O)(=O)Cc1ccccc1 was read as NPR1 antag 6%, Luciferase inh inactive, NIH3T3 tox 79µM* and HEK cytotox 79µM*.
`COc1ccc2c(c1)C1(CCN(C(=O)c3cccc(F)c3)C1)C(=O)N2C` (configuration not stated) gave NPR1 antag -1%, Luciferase inh inactive, NIH3T3 tox -17% and HEK cytotox inconclusive.
Screening CC[C@H]1CN2CC[C@H]1C[C@@H]2CNCc1cc2ccccc2o1 returned NPR1 antag 6%[70.6 µM], Luciferase inh inactive, NIH3T3 tox inconclusive and HEK cytotox inconclusive.
For CC(C)CN1Cc2ccccc2-n2ccnc2C12CCN(C(=O)c1cccc(F)c1)CC2 the results were NPR1 antag -18%, Luciferase inh inactive, NIH3T3 tox inconclusive and HEK cytotox 35µM*.
Screening COc1ccccc1-c1cc([C@H]2CN3CC[C@H]2C[C@@H]3COC(=O)Nc2ccc(C(C)C)cc2)n(C)n1 returned NPR1 antag -1%, Luciferase inh inactive, NIH3T3 tox 22µM* and HEK cytotox 28µM*.
For CN(C)c1ccc(C(=O)NC[C@H]2C[C@@H]3CCN2C[C@@H]3c2cc(C3CCCCC3)nn2C)cc1 the results were NPR1 antag 2%, Luciferase inh inactive, NIH3T3 tox inconclusive and HEK cytotox inconclusive.
`CC[C@H]1CN2CC[C@H]1C[C@@H]2CNCc1ccc(SC)cc1` gave NPR1 antag 1%[70.6 µM], Luciferase inh inactive, NIH3T3 tox inconclusive and HEK cytotox inconclusive.
CSc1cccc(NC(=O)NC[C@H]2C[C@@H]3CCN2C[C@@H]3CN2CCSCC2)c1 was read as NPR1 antag 1%[70.6 µM], Luciferase inh inactive, NIH3T3 tox 100µM* and HEK cytotox inconclusive.
`COCC(=O)N1CC[C@@H]2COCCN(Cc3cccnc3)[C@@H]2C1` gave NIH3T3 tox -1% and HEK cytotox inactive.
`CCn1ccc(C(=O)N2CCC3(CC2)c2nccn2-c2ccccc2CN3CC(C)C)n1` gave NPR1 antag 4%, Luciferase inh inactive, NIH3T3 tox inconclusive and HEK cytotox 45µM*.
Screening O=C1N(c2ccccn2)C[C@H]2CN(Cc3ccc(F)cc3)CCN12 returned NPR1 antag -18%[70.6 µM], Luciferase inh 25µM*, NIH3T3 tox -30%[138 µM] and HEK cytotox -26%[172 µM].
CC(C)CN1Cc2ccccc2-n2ccnc2C12CCN(C(=O)c1ccoc1)CC2 was read as NPR1 antag -21%, Luciferase inh inactive, NIH3T3 tox inconclusive and HEK cytotox inconclusive.
Screening CC(C)CN1Cc2ccccc2-n2ccnc2C12CCN(C(=O)c1ccn[nH]1)CC2 returned NPR1 antag -15%, Luciferase inh inactive, NIH3T3 tox -26% and HEK cytotox 40µM*.
COc1cc2c(cc1OCc1ccccc1)N(C(=O)c1ccncc1)CC21CCN(C)CC1 was read as NPR1 antag 1%, Luciferase inh inactive, NIH3T3 tox -26% and HEK cytotox inconclusive.
For COCC(=O)N1[C@H]2CC[C@@H]1c1cnc(-c3ccc(F)cc3)nc1C2 the results were NPR1 antag 1%, Luciferase inh inactive, NIH3T3 tox -13% and HEK cytotox inconclusive.
`C=CCN(C)C(=O)[C@H]1CN2CCC1C[C@@H]2Cn1cc(CO)nn1` (some centres not stated) gave NPR1 antag -1%[70.6 µM], Luciferase inh inactive, NIH3T3 tox -34%[174 µM] and HEK cytotox inconclusive.
Cc1ccc(C(=O)N2CCC3(CC2)c2nccn2-c2ccccc2CN3C)c(C)c1 was read as NPR1 antag inconclusive, Luciferase inh inactive, NIH3T3 tox -6% and HEK cytotox -24%.
CCOC(=O)[C@H]1CN(C(=O)NC2CCCC2)[C@]2(C)C(=O)N(CC3CC3)c3ccccc3[C@H]12 was read as NIH3T3 tox inconclusive and HEK cytotox 32µM*.
For Cn1nc(-c2ccccc2)cc1[C@H]1CN2CC[C@H]1C[C@@H]2CNC(=O)NCc1ccccc1 the results were NPR1 antag -2%[70.6 µM], Luciferase inh inactive, NIH3T3 tox 100µM* and HEK cytotox inconclusive.
Cn1nc(-c2ccc3ccccc3c2)cc1[C@H]1CN2CC[C@H]1C[C@@H]2CNC(=O)c1cccs1 was read as NPR1 antag -4%, Luciferase inh inconclusive, NIH3T3 tox 25µM* and HEK cytotox 20µM*.
For O=C(NCc1ccco1)[C@H]1CN2CCC1C[C@@H]2Cn1cc(CO)nn1 (some centres not stated) the results were NPR1 antag 1%[70.6 µM], Luciferase inh inactive, NIH3T3 tox -16%[174 µM] and HEK cytotox -9%[172 µM].
